According to PubChem BioAssay (Tox21):
Results filed as inconclusive are left out. Where a structure was tested more than once in an assay, its records may differ in their call. Activity calls are given as the source filed them. Unless noted, calls come from the whole dose curve; as a rule, active = well fitted curve in the direction sought with a large enough effect in the repeat runs; inconclusive = weak or mixed curves; inactive = no such curve, though single readings can be large; an effect the other way counts as inactive or inconclusive.

How the values were obtained:
[1] = qHTS assay to identify small molecule antagonists of the estrogen related receptor (ERR) signaling pathway from Tox21 library - cell viability counter screen (AID 1224834); note: nearly all actives have a fitted effect of over 30% in size
In short: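 Seeded ERR cells were rested 6 h at 37 C/5% CO2 before compounds, positive and negative controls or DMSO were added. Incubation continued for 17.5 h, and viability was then quantified by CellTiter-Fluor fluorescence.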

[2] = qHTS assay to identify small molecule agonists of the constitutive androstane receptor (CAR) signaling pathway - cell viability counter screen (AID 1224836); note: nearly all actives have a fitted effect of over 45% in size
In short: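 HepG2-CYP2B6-hCAR, 2500 cells/well, 4 h pre-incubation; cpd 15 conc + PK11195 0.75 uM final; 23 h, 37 C/5% CO2; CellTiter-Fluor, fluorescence.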

[3] = qHTS assay to identify small molecule antagonists of the constitutive androstane receptor (CAR) signaling pathway - cell viability counter screen (AID 1224837); note: nearly all actives have a fitted effect of over 45% in size
In short: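 To flag cytotoxic false antagonists, HepG2 hCAR/CYP2B6-2.2kb cells were treated 23 hr with 15-concentration compound series and 50 nM CITCO at 37 C/5% CO2; CellTiter-Fluor fluorescence was the measured end point.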

[4] = biological target: Nuclear receptor subfamily 1 group I member 3 (Homo sapiens) (UniProt Q14994); assay: qHTS assay to identify small molecule antagonists of the constitutive androstane receptor (CAR) signaling pathway (AID 1224838);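 note: HepG2 cells stably expressing hCAR with CYP2B6 luciferase reporter stimulated by CITCO; nearly all actives have a fitted effect of over 40% in size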
In short: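 Human hepatoma HepG2 cells expressing hCAR and a CYP2B6 promoter (2.2 kb) luciferase construct; compound titration (15 points) with 50 nM CITCO final, 24 h at 37 C/5% CO2; luminescence via ONE-Glo after 30 min at room temperature.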

[5] = biological target: Nuclear receptor subfamily 1 group I member 3 (Homo sapiens) (UniProt Q14994); assay: qHTS assay to identify small molecule agonists of the constitutive androstane receptor (CAR) signaling pathway (AID 1224839); note: nearly all actives have a fitted effect of over 15% in size
In short: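 HepG2-CYP2B6-hCAR cells, 2500/well, 4 h pre-incubation; compounds 15 conc.; PK11195 0.75 uM final; 24 h, 37 C/5% CO2; ONE-Glo luciferase read.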

[6] = qHTS assay to identify small molecule antagonists of the estrogen related receptor signaling pathway with the pleiotropic PPARgamma coactivator (PGC) from Tox21 10K library - cell viability counter screen (AID 1224840; active = well fitted cell-killing curve with a large enough effect in the repeat runs, not every such curve was filed as active; note: nearly all actives have a fitted effect of over 40% in size)
In short: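 Seeded PGC/ERR cells (2,000/well, 6 h, 37 C/5% CO2) get compound by pin tool; 17.5 h incubation at 37 C; CellTiter-Fluor added, 30 min, fluorescence measured.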

[7] = biological target: Thyrotropin receptor (Homo sapiens) (UniProt P16473); assay: qHTS assay to identify small molecule agonists of the thyroid stimulating hormone receptor (TSHR) signaling pathway (AID 1224843; calls by dose curve; note: nearly all actives have a fitted effect of over 45% in size)
In short: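 Compounds are titrated over 15 concentrations, in triplicate, onto TSHR-HEK293 cells seeded at 800/well. Plates sit 30 min at room temperature before cAMP-d2 and anti-cAMP cryptate are added; signal is read after a further hour.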

[8] = qHTS assay to identify small molecule antagonists of the estrogen related receptor signaling pathway with the pleiotropic PPARgamma coactivator (PGC) from Tox21 10K library (AID 1224841; call rule not given here; note: actives are mostly falling curves and most rising ones were filed inactive; nearly all actives have a fitted effect of over 50% in size)
In short: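 Test chemicals dissolved in DMSO were applied to pre-incubated (6 h) PGC/ERR cells at 2,000 cells/well for an 18 h, 37 C treatment; reporter luminescence was then read using One-Glo.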

[9] = qHTS assay to identify small molecule agonists of the estrogen related receptor signaling pathway with the pleiotropic PPARgamma coactivator (PGC) from Tox21 10K library (AID 1224842); note: nearly all actives have a fitted effect of over 15% in size
In short: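 PGC/ERR reporter cells (NTP line) were seeded 2,000 per well, rested 6 h at 37 C/5% CO2, then pin-dosed with compounds in DMSO for 18 h at 37 C; luciferase read by One-Glo luminescence after 30 min at room temperature.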

Measured: Potency
Potency is the fitted concentration of half-maximal effect.

Sequence of Nuclear receptor subfamily 1 group I member 3 (Homo sapiens) (Q14994 whole entry, looked up): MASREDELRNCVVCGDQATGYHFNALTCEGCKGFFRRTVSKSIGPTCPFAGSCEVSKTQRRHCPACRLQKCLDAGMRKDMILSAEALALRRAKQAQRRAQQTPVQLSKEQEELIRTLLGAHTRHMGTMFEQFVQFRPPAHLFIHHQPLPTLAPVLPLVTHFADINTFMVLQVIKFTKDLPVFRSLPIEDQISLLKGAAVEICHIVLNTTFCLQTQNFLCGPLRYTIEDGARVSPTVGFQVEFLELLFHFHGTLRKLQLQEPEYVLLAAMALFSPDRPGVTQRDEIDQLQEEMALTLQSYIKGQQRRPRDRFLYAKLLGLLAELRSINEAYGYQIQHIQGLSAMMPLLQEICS
Sequence of Thyrotropin receptor (Homo sapiens) (P16473 whole entry, looked up): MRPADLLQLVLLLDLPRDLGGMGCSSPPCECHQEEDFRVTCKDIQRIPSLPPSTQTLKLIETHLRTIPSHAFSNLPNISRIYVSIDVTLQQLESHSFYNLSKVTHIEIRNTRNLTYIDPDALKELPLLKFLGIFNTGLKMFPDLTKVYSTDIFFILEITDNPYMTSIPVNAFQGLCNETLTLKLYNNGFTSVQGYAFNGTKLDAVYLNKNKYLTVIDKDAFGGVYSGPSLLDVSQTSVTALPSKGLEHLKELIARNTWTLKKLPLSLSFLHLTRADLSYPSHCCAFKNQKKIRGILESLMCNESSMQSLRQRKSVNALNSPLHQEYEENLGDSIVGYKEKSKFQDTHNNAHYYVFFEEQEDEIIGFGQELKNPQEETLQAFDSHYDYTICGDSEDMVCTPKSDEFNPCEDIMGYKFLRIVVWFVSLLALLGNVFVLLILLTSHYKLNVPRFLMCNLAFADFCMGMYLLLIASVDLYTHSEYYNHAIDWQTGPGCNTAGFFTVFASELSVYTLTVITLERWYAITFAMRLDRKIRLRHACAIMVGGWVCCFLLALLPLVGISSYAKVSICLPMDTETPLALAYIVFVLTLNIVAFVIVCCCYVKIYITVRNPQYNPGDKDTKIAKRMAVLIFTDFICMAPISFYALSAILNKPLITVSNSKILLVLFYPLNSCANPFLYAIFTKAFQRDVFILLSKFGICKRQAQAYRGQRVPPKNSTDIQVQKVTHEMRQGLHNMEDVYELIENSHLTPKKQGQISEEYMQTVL

CC(C)(c1ccccc1)c1ccccc1
active: [5] 45.1 µM
not listed: [8] | [9]
inactive: all other assays above

CCCCCCCCCI
active: [9] 8.79 µM | [7] 24.8 µM
inactive: all other assays above

O=C(OC(=O)c1ccccc1)c1ccccc1
inactive: [1] | [2] | [3] | [6] | [7]

O=C(OCC(O)CO)c1ccccc1Nc1ccnc2cc(Cl)ccc12 (stereo not drawn)
active: [1] 29.8 µM
not listed: [7]
inactive: all other assays above

CCCCCCCCCCC(=O)O
inactive: [1] | [2] | [3] | [6] | [7]

c1csc(SSc2cccs2)c1
inactive: [5] | [9] | [7]
active: [1] 54.5 µM | [2] 54.5 µM | [3] 48.6 µM | [4] 43.3 µM

CCOC(=O)c1ccc(OCCN2C[C@H](O)[C@@H](O)[C@H](O)[C@H]2CO)cc1
not listed: [8] | [9]
inactive: all other assays above

O=C=Nc1ccc(Cl)c(Cl)c1
not listed: [8]
inactive: all other assays above

CCN(CC)CCNC(=O)COc1ccc(OC)cc1
not listed: [7] | [8] | [9]
inactive: all other assays above

C=CC(C)(CCC=C(C)C)OC(=O)CC(C)C (stereo not drawn)
not listed: [2] | [8] | [9]
inactive: all other assays above

CC1CC(C)C(=O)C1=O (stereo not drawn)
not listed: [8] | [9]
inactive: all other assays above

CN1C(C(=O)Nc2ccccn2)=C(O)c2sccc2S1(=O)=O
inactive: [1] | [3] | [4] | [5] | [6]

CCC(C)(C)OC
not listed: [8]
inactive: all other assays above

CC1=Nc2ccc3ccccc3c2C1(C)C
inactive: [1] | [2] | [6] | [9] | [7]

C[C@@H]1CN(CCCn2c3ccccc3c3ccccc32)C[C@H](C)N1
inactive: [9]
active: [1] 29.8 µM | [2] 29.8 µM | [3] 26.6 µM | [5] 2.11 µM | [6] 26.6 µM

O=C(O)CCc1nc(-c2ccccc2)c(-c2ccccc2)o1
inactive: all assays above

O=C1c2ccccc2C(=O)N1CCc1noc(-c2ccc(CN3CCCCCC3)s2)n1
inactive: [3] | [4] | [5]
active: [1] 49.9 µM

C[C@]12CC[C@@H]3c4ccc(O)cc4CC[C@H]3[C@@H]1CC[C@@H]2OC(=O)CCC1CCCC1
61.1 µM (active) and inactive: [1] | [6]
active: [5] 15.4 µM
inactive: all other assays above

O=C1c2ccccc2C(=O)c2c(O)c(O)cc(O)c21
inactive: [2] | [3] | [4] | [9] | [7]
active: [1] 30.6 µM

CC(C)=CCC/C(C)=C/CC/C(C)=C/C(=O)OCC(=O)[C@@]1(O)CC[C@H]2[C@@H]3CCC4=CC(=O)C=C[C@]4(C)[C@H]3[C@@H](O)C[C@@]21C
active: [1] 29.8 µM | [8] 16.8 µM
not listed: [2] | [5]
inactive: all other assays above

C=CCc1ccccc1OCC(O)CNC(C)C (stereo not drawn)
not listed: [8] | [9]
inactive: all other assays above

CS(=O)(=O)c1ccc(-c2cn3ccccc3n2)cc1
active: [5] 2.11 µM
not listed: [3] | [9]
inactive: all other assays above

CCCCCCCC/C=C\CCCCCCCCO
not listed: [4] | [5]
inactive: all other assays above

CCOC(=O)OC(C)OC(=O)[C@@H]1N2C(=O)[C@@H](NC(=O)[C@H](N)c3ccccc3)[C@H]2SC1(C)C (stereo partly drawn)
not listed: [8] | [9]
inactive: all other assays above

CCCCN1CCCC1C(=O)Nc1c(C)cc(C)cc1C (stereo not drawn)
active: [5] 29.8 µM
not listed: [8] | [9]
inactive: all other assays above

CC(C)C[C@H](NC(=O)[C@H](CCc1ccccc1)NC(=O)CN1CCOCC1)C(=O)N[C@@H](Cc1ccccc1)C(=O)N[C@@H](CC(C)C)C(=O)[C@@]1(C)CO1
inactive: [5] | [9] | [7]
active: [1] 0.133 µM | [2] 0.376 µM | [3] 0.422 µM | [4] 0.119 µM | [6] 3.35 µM | [8] 0.0841 µM
